In PubChem BioAssay (NCATS):
Inconclusive results are not listed. Calls of active or inactive are those of the source. Calls follow the shape of the dose curve; as a rule, active = well fitted curve in the direction sought with a large enough effect; inconclusive = small, poorly fitted or top-dose-only effect, or another doubt; inactive = no such curve, though single readings can be large; an effect the other way counts as inactive or inconclusive.

Target: ATP-dependent 6-phosphofructokinase (Trypanosoma brucei brucei) (UniProt O15648)
Sequence (O15648 whole entry, looked up): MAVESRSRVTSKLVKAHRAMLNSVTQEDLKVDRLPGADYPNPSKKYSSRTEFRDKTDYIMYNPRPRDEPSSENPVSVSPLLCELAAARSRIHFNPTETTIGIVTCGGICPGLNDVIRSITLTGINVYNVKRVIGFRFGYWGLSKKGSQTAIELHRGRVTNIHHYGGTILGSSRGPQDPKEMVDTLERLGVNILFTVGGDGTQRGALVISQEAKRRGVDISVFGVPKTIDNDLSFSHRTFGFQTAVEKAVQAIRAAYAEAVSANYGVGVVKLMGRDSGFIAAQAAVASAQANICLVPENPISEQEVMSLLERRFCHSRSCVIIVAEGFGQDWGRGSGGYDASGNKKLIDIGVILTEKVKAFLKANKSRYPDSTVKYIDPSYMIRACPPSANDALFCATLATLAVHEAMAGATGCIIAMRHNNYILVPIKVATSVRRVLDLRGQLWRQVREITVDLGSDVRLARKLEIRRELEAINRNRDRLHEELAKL
Assay: qHTS Assay to Find Inhibitors of T. brucei phosphofructokinase: hit validation (AID 492961);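 also: luminescence reports ADP formed as PFK phosphorylates fructose-6-phosphate with ATP; % is scaled to controls: 0 for no effect and ±100 for the full control effect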
Details: T. brucei PFK, ADP-Glo luminescence; series mostly up to 51.4 µM; activity change, negative = inhibition: at the top concentration
Procedure, shortened: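 PFK 1.25 nM, F6P 0.5 mM, ATP 0.1 mM, MgCl2 5 mM, 0.1 M TEA pH 8.0, Tween20 0.01%, BSA 0.1%; 45 min RT. ADP-Glo two-step detection, luminescence. qHTS titration; curve fitting with curve-class categorization.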

Activity change, negative = inhibition, inactive:
CCCCCCCCCCCC(=O)OCC(O)C1OCC(O)C1O (centres undefined) 8.52%
C/C1=C2/[N-]C(C(CC(N)=O)[C@@]2(C)CCC(=O)NCC(C)OP(=O)([O-])O[C@H]2[C@@H](O)[C@@H](n3cnc4cc(C)c(C)cc43)O[C@@H]2CO)[C@]2(C)N=C(/C(C)=C3N=C(/C=C4N=C1C(CCC(N)=O)C\4(C)C)[C@@H](CCC(N)=O)[C@]\3(C)CC(N)=O)[C@@H](CCC(N)=O)[C@]2(C)CC(N)=O.CC(=O)O.[Co] (some centres undefined) -2.88%
CC1(C)OC[C@@H]2O[C@@]3(C(=O)O)OC(C)(C)O[C@@H]3[C@@H]2O1 2.13%
Cc1ccccc1N1C(=O)c2cc(N)ccc2N/C1=C\F -2.78%
CCC(C(=O)O)C1OC(C(C)C(O)C(C)C(=O)C(CC)C2OC3(C=CC(O)C4(CCC(C)(C5CCC(O)(CC)C(C)O5)O4)O3)C(C)CC2C)C(C)CC1C (centres undefined) -7.72%
O=C1C(I)=CC(=C(c2cc(I)c(O)c(I)c2)c2ccccc2C(=O)O)C=C1I -7.41%
NC(=O)NC(CCC(=O)O)C(=O)O (centres undefined) 0%
COC1CC2CCC(C)[C@](O)(O2)C(=O)C(=O)N2CCCCC2C(=O)OC(C(C)CC2CCC(O)C(OC)C2)CC(=O)C(C)/C=C(/C)C(O)C(OC)C(=O)C(C)CC(C)C=CC=C/C=C\1C (some centres undefined) 0%
CC(=O)OCC(=O)[C@@]1(O)CCC2C3C[C@H](C)C4=CC(=O)C=CC4(C)C3C(O)CC21C (some centres undefined) -1.35%
CN[C@H](C)CCC=C(C)C 6.62%
CC1(C)C2CC[C@]1(C)[C@@H](O)C2 5.18%
OCC1O[C@H](Oc2ccc(O)cc2)C(O)C(O)C1O (some centres undefined) 1.62%
Nc1nc(F)nc2c1ncn2[C@@H]1O[C@H](CO)[C@@H](O)[C@H]1O 5.09%
CC1OC(OC2CCC3(C)C(CCC4C3CC(O)C3(C)C(C5=CC(=O)OC5)CCC43O)C2)CC(O)C1OC1CC(O)C(OC2CC(O)C(OC3OC(CO)C(O)C(O)C3O)C(C)O2)C(C)O1 (centres undefined) -3.56%
CC1OC(OCC2OC(Oc3c(-c4ccc(OCCO)c(OCCO)c4)oc4cc(OCCO)cc(O)c4c3=O)C(O)C(O)C2O)[C@@H](O)C(O)C1O (some centres undefined) -1.17%

Target: Ubiquitin carboxyl-terminal hydrolase 1 (Homo sapiens) (UniProt O94782)
Sequence (O94782 whole entry, looked up): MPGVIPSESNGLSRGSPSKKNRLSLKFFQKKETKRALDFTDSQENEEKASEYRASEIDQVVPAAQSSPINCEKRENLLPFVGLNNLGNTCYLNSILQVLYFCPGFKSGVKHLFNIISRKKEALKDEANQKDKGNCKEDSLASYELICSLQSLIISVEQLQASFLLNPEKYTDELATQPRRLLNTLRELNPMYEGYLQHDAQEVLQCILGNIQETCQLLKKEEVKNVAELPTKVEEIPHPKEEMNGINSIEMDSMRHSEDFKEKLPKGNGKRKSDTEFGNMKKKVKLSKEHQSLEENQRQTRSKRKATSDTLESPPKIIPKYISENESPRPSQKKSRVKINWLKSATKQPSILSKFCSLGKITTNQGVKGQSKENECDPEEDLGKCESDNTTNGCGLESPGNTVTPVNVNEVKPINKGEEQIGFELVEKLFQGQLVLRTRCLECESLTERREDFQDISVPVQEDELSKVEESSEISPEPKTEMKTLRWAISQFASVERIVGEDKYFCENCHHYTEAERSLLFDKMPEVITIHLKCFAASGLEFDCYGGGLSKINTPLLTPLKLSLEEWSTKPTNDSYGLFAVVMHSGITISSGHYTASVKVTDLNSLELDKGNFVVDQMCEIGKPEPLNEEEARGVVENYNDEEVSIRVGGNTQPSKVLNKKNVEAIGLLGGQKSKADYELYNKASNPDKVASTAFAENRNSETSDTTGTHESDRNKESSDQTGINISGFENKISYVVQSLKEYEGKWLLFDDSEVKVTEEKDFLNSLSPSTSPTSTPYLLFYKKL
Assay: Inhibitors of USP1/UAF1: Pilot qHTS (AID 504865);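 also: rhodamine fluorescence freed from ubiquitin-rhodamine substrate followed over time; top concentration of the series differs between compounds; % is scaled to controls: 0 for no effect and ±100 for the full control effect; nearly all actives have a fitted effect of over 35% in size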
Details: purified USP1/UAF1, Ub-rhodamine cleavage fluorescence; series mostly up to 114 µM; activity change, negative = inhibition: at the top concentration
Procedure, shortened: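 Kinetic fluorescence assay: 1nM USP1/UAF1, 15 min compound preincubation, then 150nM Ub-Rho; 480/540 nm.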

Activity change, negative = inhibition, inactive:
CCCCCCCCCCCCCCCC(=O)OC[C@H](O)[C@H]1OC[C@@H](O)[C@@H]1O -4.56%
C[C@H]1OC(OC2C(O)[C@@H](O)C(OC3C(O)[C@@H](O)C(O)O[C@@H]3CO)O[C@@H]2CO)[C@H](O)C(O)C1N[C@H]1C=C(CO)[C@@H](O)[C@H](O)C1O (some centres undefined) -4.98%
CCN(CC)CC(=O)Nc1c(C)cc(C)cc1C -0.128%
CC1(Cn2ccnn2)[C@H](C(=O)O)N2C(=O)C[C@H]2S1(=O)=O (some centres undefined) -2.98%
CN(C)CC/C=C1\c2ccccc2COc2ccc(CC(=O)O)cc21 -0.509%
CC(CCC(=O)O)C1CCC2C3C(=O)C[C@@H]4CC(=O)CC[C@@]4(C)C3CC(=O)[C@]12C (some centres undefined) 8.01%
O=C(OC[C@@H]1O[C@@](O)(COC(=O)c2cccnc2)[C@H](OC(=O)c2cccnc2)[C@H]1OC(=O)c1cccnc1)c1cccnc1 -5.38%
OCCOC[C@H]1O[C@H](OCCO)[C@H](OCCO)[C@@H](OCCO)[C@@H]1OCCO (tested in a mixture with another compound) -5.65%
C[S+](C)CC[C@H](N)C(=O)O -3.04%
NC(=O)C1CC2(NC(=O)NC2=O)c2cc(F)ccc2O1 (centres undefined) -3.63%
CCC(C(=O)O)C1OC(C(C)C(O)C(C)C(=O)C(CC)C2OC3(C=CC(O)C4(CCC(C)(C5CCC(O)(CC)C(C)O5)O4)O3)C(C)CC2C)C(C)CC1C (centres undefined) -14.3%
NC(=O)NC(CCC(=O)O)C(=O)O (centres undefined) 0.183%
CC(=O)OCC(=O)[C@@]1(O)CCC2C3C[C@H](C)C4=CC(=O)C=CC4(C)C3C(O)CC21C (some centres undefined) -2.2%
CN[C@H](C)CCC=C(C)C -6.47%
Nc1nc(F)nc2c1ncn2[C@@H]1O[C@H](CO)[C@@H](O)[C@H]1O -0.11%
CC1OC(OC2CCC3(C)C(CCC4C3CC(O)C3(C)C(C5=CC(=O)OC5)CCC43O)C2)CC(O)C1OC1CC(O)C(OC2CC(O)C(OC3OC(CO)C(O)C(O)C3O)C(C)O2)C(C)O1 (centres undefined) -7.02%
CC1OC(OCC2OC(Oc3c(-c4ccc(OCCO)c(OCCO)c4)oc4cc(OCCO)cc(O)c4c3=O)C(O)C(O)C2O)[C@@H](O)C(O)C1O (some centres undefined) -10.6%

Potency, inactive:
NC(=O)c1ncn(C2OC(CO)C(O)C2O)c1N (centres undefined)

Target: Luciferin 4-monooxygenase (Photinus pyralis) (UniProt P08659)
Sequence (P08659 whole entry, looked up): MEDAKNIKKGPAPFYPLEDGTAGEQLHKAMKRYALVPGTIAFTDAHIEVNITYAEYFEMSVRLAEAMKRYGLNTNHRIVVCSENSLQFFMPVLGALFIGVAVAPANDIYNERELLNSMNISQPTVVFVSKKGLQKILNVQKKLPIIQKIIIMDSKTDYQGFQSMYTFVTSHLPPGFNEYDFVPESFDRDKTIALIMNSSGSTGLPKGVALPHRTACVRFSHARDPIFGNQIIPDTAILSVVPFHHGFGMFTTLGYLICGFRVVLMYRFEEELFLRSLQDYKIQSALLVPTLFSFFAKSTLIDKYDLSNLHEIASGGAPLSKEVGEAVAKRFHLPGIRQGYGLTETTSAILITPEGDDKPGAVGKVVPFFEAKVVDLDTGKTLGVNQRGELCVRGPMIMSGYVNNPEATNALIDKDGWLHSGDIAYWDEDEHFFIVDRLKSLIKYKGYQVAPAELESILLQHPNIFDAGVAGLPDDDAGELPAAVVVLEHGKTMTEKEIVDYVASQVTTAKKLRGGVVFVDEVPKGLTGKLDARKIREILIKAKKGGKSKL
Assay: Biochemical firefly luciferase enzyme assay for NPC (AID 624030);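 also: purified P. pyralis luciferase at 10 nM with luciferin and ATP substrate; 0% = DMSO and -100% = full luciferase inhibition by PTC124 control; nearly all actives have a fitted effect of over 70% in size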
Details: purified P. pyralis luciferase, luminescence, 5 min; series mostly up to 58.6 µM; activity change, negative = inhibition: at the top concentration
Procedure, shortened: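 Counter-screen for direct inhibition of the luciferase enzyme by approved-drug library compounds, run at 10 nM enzyme in 50 mM Tris acetate (final). Luminescence was read within 5 min of enzyme-buffer addition and normalized to PTC124 versus DMSO (0%).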

Activity change, negative = inhibition, inactive:
CCCCCCCCCCCCCCCC(=O)OC[C@H](O)[C@H]1OC[C@@H](O)[C@@H]1O 1.07%
C[C@H]1OC(OC2C(O)[C@@H](O)C(OC3C(O)[C@@H](O)C(O)O[C@@H]3CO)O[C@@H]2CO)[C@H](O)C(O)C1N[C@H]1C=C(CO)[C@@H](O)[C@H](O)C1O (some centres undefined) 3.7%
CCN(CC)CC(=O)Nc1c(C)cc(C)cc1C -3.15%
NC(=O)c1ncn(C2OC(CO)C(O)C2O)c1N (centres undefined) -0.0927%
C[C@H]1[C@@H](OC(=O)CCC(=O)O)OC2OC3(C)CC[C@H]4[C@H](C)CC[C@@H]1[C@@]24OO3 (some centres undefined) -4.62%
CC1(Cn2ccnn2)[C@H](C(=O)O)N2C(=O)C[C@H]2S1(=O)=O (some centres undefined) 4.85%
CN(C)CC/C=C1\c2ccccc2COc2ccc(CC(=O)O)cc21 -1.9%
CC(CCC(=O)O)C1CCC2C3C(=O)C[C@@H]4CC(=O)CC[C@@]4(C)C3CC(=O)[C@]12C (some centres undefined) 0.0858%
C[n+]1c2cc(N)ccc2cc2ccc(N)cc21 -14.8%
O=[N+]([O-])O[C@H]1CO[C@H]2[C@@H]1OC[C@H]2O 1.22%
OCCOC[C@H]1O[C@H](OCCO)[C@H](OCCO)[C@@H](OCCO)[C@@H]1OCCO (tested in a mixture with another compound) -0.865%
C[S+](C)CC[C@H](N)C(=O)O 0.0214%
CC[C@@H]1/C=C(\C)C[C@H](C)C[C@H](OC)[C@H]2O[C@@](O)(C(=O)C(=O)N3CCCC[C@H]3C(=O)O[C@H](/C(C)=C/[C@@H]3CC[C@H](Cl)[C@H](OC)C3)[C@H](C)[C@@H](O)CC1=O)[C@H](C)C[C@@H]2OC 2.06%
NC(=O)C1CC2(NC(=O)NC2=O)c2cc(F)ccc2O1 (centres undefined) -1.03%
CN1[C@@H]2CC[C@@H]1CC(OC(=O)[C@H](CO)c1ccccc1)C2 (some centres undefined) 6.38%
CC1(C)OC[C@@H]2O[C@@]3(C(=O)O)OC(C)(C)O[C@@H]3[C@@H]2O1 2.87%
Cc1ccccc1N1C(=O)c2cc(N)ccc2N/C1=C\F -0.717%
CCC(C(=O)O)C1OC(C(C)C(O)C(C)C(=O)C(CC)C2OC3(C=CC(O)C4(CCC(C)(C5CCC(O)(CC)C(C)O5)O4)O3)C(C)CC2C)C(C)CC1C (centres undefined) -1.16%
NC(=O)NC(CCC(=O)O)C(=O)O (centres undefined) -3.4%
COC1CC2CCC(C)[C@](O)(O2)C(=O)C(=O)N2CCCCC2C(=O)OC(C(C)CC2CCC(O)C(OC)C2)CC(=O)C(C)/C=C(/C)C(O)C(OC)C(=O)C(C)CC(C)C=CC=C/C=C\1C (some centres undefined) -5.01%
CC(=O)OCC(=O)[C@@]1(O)CCC2C3C[C@H](C)C4=CC(=O)C=CC4(C)C3C(O)CC21C (some centres undefined) 0.317%
CN[C@H](C)CCC=C(C)C 1.09%
OCC1O[C@H](Oc2ccc(O)cc2)C(O)C(O)C1O (some centres undefined) -1.22%
Nc1nc(F)nc2c1ncn2[C@@H]1O[C@H](CO)[C@@H](O)[C@H]1O 4.63%
CC1OC(OC2CCC3(C)C(CCC4C3CC(O)C3(C)C(C5=CC(=O)OC5)CCC43O)C2)CC(O)C1OC1CC(O)C(OC2CC(O)C(OC3OC(CO)C(O)C(O)C3O)C(C)O2)C(C)O1 (centres undefined) 8.97%

Potency, inactive:
COc1cc2c(cc1O)CCN[C@@]21CS[C@H]2c3c(OC(C)=O)c(C)c4c(c3C(COC1=O)N1C2C2c3c(cc(C)c(OC)c3O)CC([C@@H]1O)N2C)OCO4 (some centres undefined)
